The list is not random: actives were taken first. Their share in the collection is about 27%.
CYP2C9 activ – activators of human CYP2C9 | P11712 | recombinant CYP2C9, luciferin-H conversion, luminescence; stronger effect = higher value; factor 1 = untreated enzyme, 0 = blocked | activation factor at 5 µM | 96,000 tested, 1.4% active | AID 1024;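 active = activation factor of 2 or more for CYP2C9 at a 5 µM dose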;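 also: 0 = sulfaphenazole-blocked wells and 1 = vehicle-only wells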
Target sequence (P11712 whole entry, looked up): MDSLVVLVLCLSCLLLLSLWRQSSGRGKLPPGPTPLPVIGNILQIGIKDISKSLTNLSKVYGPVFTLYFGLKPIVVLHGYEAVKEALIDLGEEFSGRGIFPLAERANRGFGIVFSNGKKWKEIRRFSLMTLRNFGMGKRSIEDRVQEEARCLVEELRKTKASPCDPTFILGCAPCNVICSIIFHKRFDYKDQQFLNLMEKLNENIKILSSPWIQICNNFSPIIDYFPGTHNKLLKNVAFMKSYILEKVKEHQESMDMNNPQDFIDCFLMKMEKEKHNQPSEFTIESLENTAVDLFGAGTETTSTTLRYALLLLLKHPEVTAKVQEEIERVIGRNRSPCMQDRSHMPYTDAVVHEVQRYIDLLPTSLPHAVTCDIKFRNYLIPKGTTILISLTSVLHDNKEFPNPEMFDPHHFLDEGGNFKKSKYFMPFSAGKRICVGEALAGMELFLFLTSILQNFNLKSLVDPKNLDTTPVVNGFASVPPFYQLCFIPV
CYP2C19 inhib – blocks human cytochrome P450 2C19; P33261; CYP2C19 Supersomes, luciferin-H EGE luminescence, 30 min; inhibition, % at 5 µM; 96,000 tested, 21% active; AID 778;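 active = CYP2C19 inhibition above a set limit at 5 µM in the primary screen, cut at about 50% in these data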;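 also: plate controls were negative control wells for no effect and 2.5 mM tranylcypromine positive control for full effect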
Cav32 inh – human Cav3.2 channel inhibition, primary screen. B-score at 10 µM. AID 449739. 100,000 tested, 4% active. Cav3.2-expressing cells, Fluo-4 calcium fluorescence FDSS; stronger effect = lower value. O95180;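 active = single-dose well whose peak fluorescence ratio is a statistical outlier from its plate by either plate-standardised score or position-corrected B-score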
CYP2C19 activ – activators of human cytochrome P450 2C19 | recombinant CYP2C19, luciferin-H EGE luminescence; stronger effect = higher value; 0 = fully inhibited enzyme, 1 = untreated enzyme | activation factor at 5 µM | 96,000 tested, under 10 active | AID 1025;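 active = activation factor of at least 2 at 5 µM in the primary screen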;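 also: 0 = wells with 2.5 mM tranylcypromine and 1 = vehicle-only wells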
CYP2C9 inhib – human CYP2C9 inhibition; 96,000 tested, 20% active; AID 777; CYP2C9 Supersomes, luciferin-H conversion, luminescence; P11712; inhibition, % at 5 µM;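 active = blocking of liver enzyme CYP2C9 beyond about 50% at 5 µM, limit read from the data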
* hit, by the source's call; · = no result given.

SMILES	CYP2C9 activ	CYP2C19 inhib	Cav32 inh	CYP2C19 activ	CYP2C9 inhib
COc1cccc(-c2nc(CS(=O)(=O)CC(=O)NC3CCCc4ccccc43)c(C)o2)c1 (stereo not drawn)	0.5	26	-6.8*	0.7	49
COc1nc(-c2ccccc2)c2c(c1C#N)CC(C)(C)OC2	0.5	78*	1.3	0.2	47
CC(C)CC(C(=O)Nc1ccc2c(c1)OCCO2)N1C(=O)c2ccccc2C1=O (stereo not drawn)	1	-12	0.21	1.1	4
CCC(c1nnnn1CCc1ccccc1)N1CCN(c2ccc(OC)cc2)CC1 (stereo not drawn)	0.8	30	-2.1	0.7	25
O/N=C/c1cccn1-c1ccc(O)cc1	3*	46	0.087	0.5	-199
CC12CCC(C(=O)NCC3CCCO3)(OC1=O)C2(C)C (stereo not drawn)	1	-8	0.18	1.1	-4
COc1ccc2c(c1)c1c(n2C(C)=O)C(OC(C)=O)=NCC1	1	-2	-0.0075	1	-4
O=C(CN1C2CCCC1CC(NC(=O)c1ccco1)C2)Nc1ccccc1 (stereo not drawn)	0.1	87*	2	0.1	95*
COc1ccc(S(=O)(=O)N2CCN(Cc3ccc(Cl)cc3)CC2)cc1	1.1	63*	-0.22	0.4	-10
CCN(CC)c1ccc(-n2c(C)cc(C=O)c2C)cc1	0.7	83*	-3.3	0.2	31
Cc1ccc(C)c(S(=O)(=O)NC(CCC(N)=O)C(=O)O)c1 (stereo not drawn)	1.2	-18	0.48	1.2	-19
S=C1NC[C@H](CC2CCCCC2)N1CC1CCCCC1	·	·	0.1	·	·
CCc1nc(NCc2cccnc2)c2oc3ccccc3c2n1	0.4	92*	1.2	0.1	58*
O=C(CCN1CCN(Cc2ccccc2)CC1)Nc1cccc(Cl)c1	0.5	39	-2.4	0.6	54*
Cc1cccc(-c2nc(CS(=O)CC(=O)NCC3CCCO3)c(C)o2)c1 (stereo not drawn)	0.9	10	0.12	0.9	6
CC(C)Cc1cc(C(=O)Nc2cc(C(F)(F)F)ccc2Cl)no1	2.7*	10	0.077	0.9	-170
CCCCCCCCn1c(N2CCN(c3cccc(Cl)c3)CC2)nc2c1c(=O)[nH]c(=O)n2C	0.5	15	-2	0.9	52*
CCCCN=C(C)c1c(O)c2ccccc2oc1=O	0.4	85*	-0.031	0.2	56*
Cc1cccc(C2CC(c3ccc(F)cc3)Nc3nc(N)nn32)c1 (stereo not drawn)	1	58*	0.83	0.4	4
COc1ccc(CCNC(=O)C2CCN(Cc3nc(-c4ccccc4F)oc3C)CC2)cc1OC	1.1	-9	0.56	1.1	-8
C=CCOC(=O)C1=C(C)OC(N)=C(C#N)C1c1ccc2c(c1)OCO2 (stereo not drawn)	0	100*	-2.9	0	98*
C=CCNC(=O)c1onc(CSc2ccccn2)c1C(=O)NCC=C	·	·	0.97	·	·
CCOc1nc(S(=O)(=O)c2ccc(C)cc2)c(Cl)s1	1.4	83*	-0.55	0.2	-35
CCCC(=O)Nc1ccc2oc(-c3cccnc3)nc2c1	1	16	0.35	0.8	5
COC(=O)[C@H](Cc1ccccc1)NC(=O)NCCC1=CCCCC1	0.4	69*	-0.64	0.3	62*
SMILES	CYP2C9 activ	CYP2C19 inhib	Cav32 inh	CYP2C19 activ	CYP2C9 inhib
O=C1N/C(=N/NC(=O)c2cccc3ccccc23)S/C1=C\c1ccccc1OCc1ccccc1	0.7	-12	-5.2*	1.1	26
COc1ccccc1CNC(=O)C1=C(C)C(=O)OC12CCC(C)CC2 (stereo not drawn)	0.3	98*	0.61	0	72*
CCOc1cc(NC(=O)c2cnccn2)c(OCC)cc1NC(=O)c1ccc(OC)cc1	0.9	22	·	0.8	14
CCC1(CC)Cc2ccccc2C(CC(=O)N2CCOCC2)=N1	0.9	31	-1.6	0.7	12
CCSc1nc2c(c(=O)n1-c1ccc(F)cc1)SCC2	·	·	-1.2	·	·
CCCC(=O)Nc1ccc(S(=O)(=O)N2CCOCC2)cc1	·	·	0.41	·	·
CCOC(=O)N1CCC(Nc2c(NCCCN(CC)Cc3ccccc3)c(=O)c2=O)CC1	1.1	1	0.67	1	-8
COc1ccc(C2NC(=O)c3sc(=S)n(-c4ccccc4)c3N2)cc1 (stereo not drawn)	1.1	10	-8.4*	0.9	-12
Cc1ccccc1C(C(=O)NCc1ccccc1)N(Cc1ccco1)C(=O)c1ccccn1 (stereo not drawn)	0.7	54*	-1.4	0.5	34
N#CC1=C(N)Oc2cc(O)ccc2C1c1ccncc1 (stereo not drawn)	0.1	84*	-4.6*	0.2	92*
Cn1c(NCc2ccccc2Cl)nc2ccccc21	·	·	1.4	·	·
COc1cc(C(=O)COC(=O)CNC(=O)C2CCCCC2)cc(OC)c1OC	0.9	26	-0.009	0.7	12
COC(=O)c1ccc(O)c(Sc2cc(C(=O)OC)ccc2O)c1	0	88*	·	0.1	100*
COCCCN(Cc1ccccn1)S(=O)(=O)Cc1ccccc1	·	·	-0.62	·	·
Cc1ccc(S(=O)(=O)N(CC(O)CN2CCCCC2)c2ccccc2)cc1 (stereo not drawn)	1	2	0.63	1	-3
CCOC(=O)C1CCCN(c2c(Nc3ccc(OCC)cc3)c(=O)c2=O)C1 (stereo not drawn)	0.8	21	1.5	0.8	23
CCS(=O)(=O)c1ccc(O)c(N2C(=O)C3C4C=CC(C4)C3C2=O)c1 (stereo not drawn)	1	-3	0.14	1	-4
CC(=O)CSc1nc(N)c(C#N)c(-c2cccs2)c1C#N	0.4	-13	1.1	1.1	60*
COc1ccc(NC(=O)c2cc(-c3ccc(C)o3)nc3ccccc23)cc1OC	0.7	24	-0.49	0.8	32
Fc1ccc(-c2nnc(-n3nnc4ccccc43)c3ccccc23)cc1	·	·	0.54	·	·
COc1ccc(-c2noc(C3CCCN(S(=O)(=O)c4cccc(Cl)c4C)C3)n2)cc1OC (stereo not drawn)	0.2	91*	-0.7	0.1	85*
COc1ccc(C2(O)CCN(C(=O)NC3CCCCC3)CC2)cc1	1	-9	-0.015	1.1	-1
Cc1cc(C(=O)Nc2ccc(S(=O)(=O)Nc3nccs3)cc2)c(C)o1	0.7	-12	-0.07	1.1	26
Cc1nn2c(N)csc2nc1=O	1.2	-15	0.72	1.1	-16
COC(=O)C1=C(COc2ccccc2)NC(=O)NC1c1ccc(Br)cc1 (stereo not drawn)	·	·	-0.8	·	·
CC(C)(C)C1(c2ccccc2)NC(=O)N(CC(=O)N2CCOCC2)C1=O (stereo not drawn)	1.2	-16	-0.023	1.2	-24
CCC/C=C(\CCC)C(NC(=O)c1ccc(C(=O)OC)cc1)c1ccc(C(=O)OC)cc1 (stereo not drawn)	·	·	-1.7	·	·
O=C(c1ccc2c(c1)OCO2)N(c1ccc(Cl)cc1)C1C=CS(=O)(=O)C1 (stereo not drawn)	0.8	70*	-1.8	0.3	25
CCCc1cc2c(cc1NC(=O)c1ccccc1Cl)OCO2	0.5	94*	0.28	0.1	49
Cc1cc(OCc2nc(-c3cccnc3)no2)c(C)cc1Br	1.1	24	-1.1	0.8	-11
